NALP1 inh = NALP1 inhibition; S. cerevisiae NALP1/ASC/caspase-1 growth, X-gal OD620, 72 h; inhibition, % at 10 µM; 280,000 compounds, 0.61% hits; AID 2071; in the data active = inhibition mostly above about 24%, no sharp cut-off; inactive = mostly below about 32%
tim10-1 inh = tim10-1 yeast growth inhibition. S. cerevisiae tim10-1 ts strain growth, BacTiter-Glo, 24 h. inhibition, % at 20 µM. 330,000 compounds, 2.2% hits. AID 463190;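 active = inhibition of at least 40%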;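 note: mutant grown at 25 °C; 0% = DMSO wells with yeast and 100% = wells holding no yeast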
NALP3 yeast inh = NALP3 inhibition in yeast; Yeast reconstituted NLRP3/ASC/caspase-1, beta-gal luminescence, 24 h; inhibition, % at 10 µM; 330,000 compounds, 0.39% hits;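 active = inhibition of 50% or more; inactive = inhibition below 50%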;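 note: plate controls were induced DMSO wells for no effect and uninduced yeast grown without galactose for full effect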
tim23-1 inh = inhibits growth of tim23-1 mutant yeast | inhibition, % at 20 µM | AID 463212 | 330,000 compounds, 1.3% hits | S. cerevisiae tim23-1 growth, BacTiter-Glo luminescence, 24 h;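 active = growth inhibition of the mutant yeast at or above 50%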;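 note: temperature-sensitive mutant grown at 25 °C; plate controls were DMSO-treated mutant yeast for no effect and medium wells lacking yeast for full effect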
TIM10 inh = TIM10 yeast growth inhibition; 330,000 compounds, 1.4% hits; inhibition, % at 10 µM; AID 463195; S. cerevisiae TIM10 strain growth, BacTiter-Glo luminescence, 24 h;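 active = inhibition of 40% or more at the single tested concentration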;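 note: wild-type TIM10 isogenic control strain grown at permissive 25 °C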
PfHsp90 set2 = growth inhibition of yeast expressing Plasmodium Hsp90. S. cerevisiae expressing PfHsp90, BacTiter-Glo ATP, 48 h; yeast lacking PDR1 and PDR3 efflux regulators. inhibition, % at 9.4 µM. 310,000 compounds, 0.32% hits;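 active = every replicate shows inhibition above about 80%, whatever the replicate mean, limit read from the data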;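 note: 0% = DMSO neutral controls and 100% = 20 µM radicicol positive controls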
tim10-1 confirm = confirmation of tim10-1 mutant yeast growth inhibitors | AID 463213 | 7,400 compounds, 56% hits | S. cerevisiae tim10-1 ts strain growth, BacTiter-Glo, 24 h | shares compounds with tim10-1 inh | inhibition, % at 20 µM;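 active = inhibition of yeast growth at or above a set limit in either of two repeat tests at 20 µM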;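 note: tim10-1 mutant grown at permissive 25 °C to find synthetic lethal compounds; 0% = DMSO yeast wells and 100% = medium wells without yeast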
tim10 confirm = confirmation of TIM10 yeast growth inhibitors; shares compounds with TIM10 inh; S. cerevisiae tim10 strain growth, BacTiter-Glo luminescence, 24 h; inhibition, % at 10 µM; 4,600 compounds, 63% hits; AID 463215;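 active = inhibition of yeast growth at or above a set limit in either of two replicates at 10 µM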;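 note: this counterscreen used the strain with wild-type TIM10; 0% = yeast with DMSO and 100% = medium wells lacking yeast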
tim23-1 confirm = confirmation of tim23-1 mutant yeast growth inhibitors | inhibition, % at 20 µM | shares compounds with tim23-1 inh | S. cerevisiae tim23-1 growth, BacTiter-Glo luminescence, 24 h | 4,400 compounds, 83% hits;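 active = inhibition above about 39% in either of two replicate wells at 20 µM, limit read from the data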;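 note: temperature-sensitive tim23-1 mutant grown at 25 °C; 0% = DMSO wells with yeast and 100% = medium wells without yeast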
An asterisk follows results filed as active; u = inconclusive; x = no result shown. A selection: hits, their analogues and other compounds. The true share with any hit is near 4.1%.

SMILES | NALP1 inh | tim10-1 inh | NALP3 yeast inh | tim23-1 inh | TIM10 inh | PfHsp90 set2 | tim10-1 confirm | tim10 confirm | tim23-1 confirm
O=C(COC(=O)c1n[nH]c(=O)c2ccccc12)Nc1cccc(S(=O)(=O)N2CCOCC2)c1 | x | x | x | x | x | 11 | x | x | x
CC1c2ccccc2N(S(=O)(=O)c2ccccc2)C1C (stereo not given) | x | x | x | x | x | 1 | x | x | x
CN(c1cccc(NS(=O)(=O)c2ccccc2)c1)S(C)(=O)=O | 7 | -20 | 23 | -2 | -11 | 1 | x | x | x
Cc1ccc(NC(=O)CCNS(=O)(=O)c2ccc3c(c2)CCC(=O)N3)c(Br)c1 | 10 | 16 | 0 | 12 | 1 | 8 | x | x | x
Cc1c(C(=O)NCc2ccc3c(c2)OCO3)oc2ccccc12 | -46 | 48* | 19 | 53* | 41* | x | 42* | 28 | 55*
CCOc1cc(/C=N/NC(=O)c2nn(C)cc2Br)ccc1OCc1ccccc1 | 21 | 8 | 1 | 10 | 9 | -23 | x | x | x
Cc1cc(Cl)ccc1N=c1ssnc1Cl | 34 | 52* | 16 | 59* | 40 | u | 55* | x | 77*
O=C1Nc2ccccc2N(O)N1c1ccc(Cl)cc1 | 1 | 5 | 6 | 3 | 5 | 35 | x | x | x
CC(=O)Nc1ccc(NC(=O)c2nc(S(=O)(=O)Cc3cccc(C)c3)ncc2Cl)cc1 | 6 | 3 | 15 | 24 | 19 | -13 | x | x | x
CN1/C(=C\C(=O)c2cccs2)C(C)(C)c2ccccc21 | 52 | 27 | 14 | 33 | -2 | 10 | x | x | x
COc1ccc(NC(=O)c2ccco2)cc1NC(=O)c1ccc(Br)o1 | 14 | 44* | 36 | 55* | 76* | 11 | 23 | 61* | 74*
COc1ccc(-c2cc(-c3cc(OC)ccc3O)[nH]n2)cc1 | 56 | 44* | 12 | 59* | 51* | x | 29* | 42* | 61*
COc1cc2c(cc1OC)/C(=C/c1ccc(Cl)cc1)C(=O)OC2 | 35 | 41* | 18 | 55* | 2 | -31 | 12 | x | 47*
CC(NC(=O)c1cc(S(=O)(=O)N2CCCC2)ccc1Cl)c1ccccn1 (stereo not given) | x | 2 | 0 | 4 | 1 | 3 | x | x | x
CCCC(C)NC(=O)C1c2ccccc2Oc2ccccc21 (stereo not given) | 19 | -8 | 27 | 8 | 2 | -6 | x | x | x
O=[N+]([O-])c1cc([N+](=O)[O-])c2cc3ccccc3nc2c1 | -4 | 75* | 4 | 69* | 86* | 10 | 42* | 97* | 44*
c1csc(-c2csc3nc(CN4CCOCC4)nc(NCc4ccc5c(c4)OCO5)c23)c1 | -9 | 46* | 13 | 54* | 47* | -2 | 38* | 38* | 51*
CC(C)Oc1ccc(C(=O)Nc2c3c(nn2C(C)(C)C)CS(=O)(=O)C3)cc1 | 17 | -1 | -2 | -5 | -11 | 5 | x | x | x
N#CC(C#N)=c1ccc2c(c1)N1C3=C(CCCC3)CC3CCCCC31N=2 (stereo not given) | 53 | 44* | 30 | 51* | 33 | x | 24 | x | 23
CCC(=O)NC(=S)NNC(=O)c1ccccc1[N+](=O)[O-] | -5 | 45* | 13 | 56* | 53* | 10 | 76* | 60* | 64*
CCOCCCNC(=O)/C(C#N)=C/c1ccc([N+](=O)[O-])o1 | -12 | 84* | -1 | 75* | 68* | -6 | 79* | 94* | 74*
CCOc1c(Br)cc(/C=C2\N=C(C)OC2=O)cc1Br | 19 | 61* | 1 | 59* | 28 | 4 | 33* | x | 64*
CCN(CC(=O)Nc1ccc2c(c1)OCCO2)CC(=O)Nc1ccc(C)c(S(=O)(=O)N(C)C)c1 | x | 6 | -7 | 9 | 5 | 4 | x | x | x
O=C(CCC(=O)Nc1ccc(Cl)cc1Cl)N/N=C/c1ccc([N+](=O)[O-])o1 | -11 | 64* | 15 | 92* | 45* | x | 43* | 51* | 88*

Compound activity: PubChem, several laboratories
